Compounds with a hit are over-represented: about 4.8% of the library has one in this group of screens.
DAX1 inh-1: DAX1 (NR0B1) inhibitors on StAR promoter, primary screen, cell-based, luminescence, SF-1 (NR5A1), full-length DAX-1; inhibition, % at 6.8 µM; 370,000 compounds, 1.1% hits; HEK293T StAR-luciferase reporter, SF-1/DAX-1 repression relief;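 active means inhibition above the mean over all tested compounds plus 3 SD, cut at about 3.6% in these data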;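 further: 0% = DAX-1 cells with DMSO and 100% = cells lacking DAX-1 with DMSO; higher inhibition means more luminescence from relief of DAX-1 repression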
SMARCA2 activ: SMARCA2 (BRM) function activators, primary screen, cell-based, luminescence, high throughput; 370,000 compounds, 1% hits; MG213 cells, MMTV-luciferase reporter, dexamethasone, overnight; activation, % at 9.1 µM; AID 652017, 2013; in the data active means activation above about 7.8%;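 further: 0% = vehicle wells and 100% = reference activator wells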
hgDAF-12 ag: H. glycines DAF-12 receptor agonists, primary screen, cell-based, luminescence, HEK293, GAL4 fusion, UAS-luciferase; 370,000 compounds, 1.8% hits; HEK293 GAL4-hgDAF12 UAS-luciferase reporter, agonist luminescence; normalized to butyrate control; AID 687014, 2013; activation, % at 6.8 µM;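 active means activation above a cutoff set at the mean of all screened compounds plus 3 SD, cut at about 10% in these data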;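 further: 0% = DMSO wells and 100% = sodium butyrate wells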
ssDAF12 agonist: S. stercoralis DAF-12 nuclear receptor activators, primary screen, cell-based, luminescence, HEK293, GRIP1 co-expression, lit1-tk-luc; Nuclear hormone receptor DAF-12 (Strongyloides stercoralis); HEK293 ssDAF-12/GRIP1 lit1-tk-luc reporter; % of 3 µM dafachronic acid response; activation, % at 6.8 µM; 370,000 compounds, 1% hits; AID 652126, 2013;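 active means activation above the mean over all tested compounds plus 3 SD, cut at about 0.9% in these data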;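 further: 0% = DMSO-only wells and 100% = 3 µM delta7-dafachronic acid wells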
hcDAF-12 act: H. contortus DAF-12 nuclear receptor activators, primary screen, cell-based, luminescence, HEK293, lit1-tk-luc reporter; 370,000 compounds, 1.4% hits; activation, % at 6.8 µM; HEK293 hcDAF-12 lit1-tk-luc reporter; 0% DMSO, 100% Δ7-dafachronic acid; AID 652067, 2013;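 active means activation above the mean of all tested compounds plus 3 SD, cut at about 5.5% in these data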;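 further: 100% = response to 3 µM Δ7-dafachronic acid high control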
DAX1 inh-2: DAX1 (NR0B1) inhibitors, primary screen, cell-based, HEK293, Gal4-DAX1, luciferase luminescence; Nuclear receptor subfamily 0 group B member 1 (Homo sapiens), P51843; HEK293 Gal4-DAX1 luciferase reporter; inhibition, % at 6.75 µM; 340,000 compounds, 0.99% hits;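 active means inhibition above the mean over all tested compounds plus 3 SD, cut at about 4.2% in these data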;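 further: 0% = DAX1-transfected cells with DMSO and 100% = empty-vector control cells with DMSO; inhibition shows as a rise in luminescence from relieved DAX1 repression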
Target sequence (P51843 207-470 limits assumed): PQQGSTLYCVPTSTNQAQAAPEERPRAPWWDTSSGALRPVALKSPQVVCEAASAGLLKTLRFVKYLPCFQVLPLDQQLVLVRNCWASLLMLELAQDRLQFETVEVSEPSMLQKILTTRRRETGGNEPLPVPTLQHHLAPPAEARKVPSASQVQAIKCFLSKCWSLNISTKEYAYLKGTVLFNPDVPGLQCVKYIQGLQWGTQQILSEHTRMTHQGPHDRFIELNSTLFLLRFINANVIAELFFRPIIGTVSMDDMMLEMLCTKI
SMARCA2 act conf: SMARCA2 (BRM) function activators, confirmation, cell-based, luminescence, triplicate; AID 652260, 2013; activation, % at 9.1 µM; MG213 cells, MMTV-luciferase with dexamethasone, overnight; MG213 cells expressing E1A, Rb sequestered; DMSO wells 0%, reference activator 100%; shares compounds with SMARCA2 activ; 3,500 compounds, 30% hits;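 active means activation above its plate's cutoff, the mean activation of tested wells plus 3 SD, cut at about 7.9% in these data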
GAL4-VP16 Luc: GAL4-VP16 luciferase reporter activation, counter-screen for SMARCA2 (BRM) activator project, cell-based, pG5luc, luminescence, high throughput; shares compounds with SMARCA2 activ; 3,500 compounds, 41% hits; activation, % at 9.1 µM; HEK293 GAL4-VP16 pG5luc reporter; scaled: DMSO wells 0%, SAHA wells 100%;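 active means activation above the solvent-only control well mean plus 3 SD, averaged across control plates, cut at about 5.2% in these data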
* marks the source's active call; other numbers are inactive results; nt = not tested or not shown.

SMILES	DAX1 inh-1	SMARCA2 activ	hgDAF-12 ag	ssDAF12 agonist	hcDAF-12 act	DAX1 inh-2	SMARCA2 act conf	GAL4-VP16 Luc
COC(=O)C1C(=O)OC(C)(C)C1C(C)C(=O)c1ccccc1 (centres undefined)	0	-2	2	-2	2	0	nt	nt
S=c1nc[nH]c2c1[nH]c1ccccc12	0	2	0	0	5	2	nt	nt
Cc1cc(C)cc(NC(=O)CCc2c(C)nn(-c3ccc(N4CCCCC4)nn3)c2C)c1	4.1*	11*	8	0	0	0	3	6.3*
Cc1cc2nc(-c3ccc(SCC(=O)N4CCN(C(=O)c5ccco5)CC4)nc3)[nH]c2cc1C	0	10*	7	-1	3	-2	9.2*	8.8*
CCCCn1c(N)c(N(CC(C)C)C(=O)CSCc2c(C)noc2C)c(=O)[nH]c1=O	0	-1	-1	-1	-1	0	nt	nt
O=C1CCC(C(=O)Nc2ccc(Cl)cc2)N1 (centres undefined)	0	0	5	-1	1	0	nt	nt
COc1ccc2[nH]cc(C(=O)CN3CCCC(C)C3)c2c1 (centres undefined)	0	0	3	-1	0	-1	nt	nt
CCN(CC)S(=O)(=O)c1cc(NC(=O)C(C)N(C)CC(=O)Nc2c(C)cccc2C)ccc1C (centres undefined)	0	9.2*	-1	-1	-4	1	-3	0
CC(=O)Nc1ccc(-c2nc3c(C)cccc3[nH]2)cc1	2	13*	10	0	4	1	20*	17*
CC(=O)OCC(=O)C1(O)CCC2C3CCC4=CC(=O)CCC4(C)C3(F)C(O)CC21C (centres undefined)	1	-3	-6	-2	1	-1	nt	nt
CCOc1ccc(NC(=O)CN(C)C(=O)c2cccnc2Sc2ccc(Cl)cc2)cc1OCC	0	-1	-1	-1	-1	0	nt	nt
COc1ccc2c(c1OC)C(=O)N(c1ccc(C)cc1)C2	3	9.4*	12*	-1	4	6.2*	14*	8.4*
Cc1cccc2sc(NC(=O)c3ccc(OCC4CCCO4)cc3)nc12 (centres undefined)	2	12*	13*	-1	2	0	-2	3
O=C(OCc1cn(Cc2ccccc2)nn1)N1CCCC1	-1	-2	-5	-1	-1	nt	nt	nt
CC1(C)C(=O)Nc2ccccc2N1C(=O)COC(=O)c1cccnc1	2	-1	2	-1	-1	-1	nt	nt
CC(C)CNC(=O)c1c(N)n(/N=C/c2ccccn2)c2nc3ccccc3nc12	0	8.5*	-1	-1	-2	1	-7	3
Clc1ccc(-c2[nH]ncc2N=Nc2ccccc2)cc1	-1	-2	-2	-1	0	1	nt	nt
O=S1(=O)CCN(C2CCCCCCC2)CC1	1	-6	0	-1	-2	0	nt	nt
O=S(=O)(NCc1ccccc1)[C@@H]1CC2C=CC1C2 (some centres undefined)	0	0	-1	-1	0	1	nt	nt
O=C(Nc1cccc2ncccc12)c1ccc([N+](=O)[O-])o1	-1	15*	-2	-1	1	-1	8.4*	1
